Source: the supplement of paper PMC11732987, “Enantioselective OTUD7B fragment discovery through chemoproteomics screening and high-throughput optimisation” (Communications Chemistry, 2025)

Key:
Assay in all cases: log2 ratio of Biotin-Ahx-Ub-VS probe labelling (fragment/DMSO); higher = less target engagement (more negative = stronger competition), active = hit call of the paper (q ≤ 0.05, log2 ratio ≤ -1)
Conditions in all cases: compound concentration: 200 uM; treatment time: 3 h
USP19 = target: T1, USP19 (UniProt O94966)
T1 sequence (whole entry): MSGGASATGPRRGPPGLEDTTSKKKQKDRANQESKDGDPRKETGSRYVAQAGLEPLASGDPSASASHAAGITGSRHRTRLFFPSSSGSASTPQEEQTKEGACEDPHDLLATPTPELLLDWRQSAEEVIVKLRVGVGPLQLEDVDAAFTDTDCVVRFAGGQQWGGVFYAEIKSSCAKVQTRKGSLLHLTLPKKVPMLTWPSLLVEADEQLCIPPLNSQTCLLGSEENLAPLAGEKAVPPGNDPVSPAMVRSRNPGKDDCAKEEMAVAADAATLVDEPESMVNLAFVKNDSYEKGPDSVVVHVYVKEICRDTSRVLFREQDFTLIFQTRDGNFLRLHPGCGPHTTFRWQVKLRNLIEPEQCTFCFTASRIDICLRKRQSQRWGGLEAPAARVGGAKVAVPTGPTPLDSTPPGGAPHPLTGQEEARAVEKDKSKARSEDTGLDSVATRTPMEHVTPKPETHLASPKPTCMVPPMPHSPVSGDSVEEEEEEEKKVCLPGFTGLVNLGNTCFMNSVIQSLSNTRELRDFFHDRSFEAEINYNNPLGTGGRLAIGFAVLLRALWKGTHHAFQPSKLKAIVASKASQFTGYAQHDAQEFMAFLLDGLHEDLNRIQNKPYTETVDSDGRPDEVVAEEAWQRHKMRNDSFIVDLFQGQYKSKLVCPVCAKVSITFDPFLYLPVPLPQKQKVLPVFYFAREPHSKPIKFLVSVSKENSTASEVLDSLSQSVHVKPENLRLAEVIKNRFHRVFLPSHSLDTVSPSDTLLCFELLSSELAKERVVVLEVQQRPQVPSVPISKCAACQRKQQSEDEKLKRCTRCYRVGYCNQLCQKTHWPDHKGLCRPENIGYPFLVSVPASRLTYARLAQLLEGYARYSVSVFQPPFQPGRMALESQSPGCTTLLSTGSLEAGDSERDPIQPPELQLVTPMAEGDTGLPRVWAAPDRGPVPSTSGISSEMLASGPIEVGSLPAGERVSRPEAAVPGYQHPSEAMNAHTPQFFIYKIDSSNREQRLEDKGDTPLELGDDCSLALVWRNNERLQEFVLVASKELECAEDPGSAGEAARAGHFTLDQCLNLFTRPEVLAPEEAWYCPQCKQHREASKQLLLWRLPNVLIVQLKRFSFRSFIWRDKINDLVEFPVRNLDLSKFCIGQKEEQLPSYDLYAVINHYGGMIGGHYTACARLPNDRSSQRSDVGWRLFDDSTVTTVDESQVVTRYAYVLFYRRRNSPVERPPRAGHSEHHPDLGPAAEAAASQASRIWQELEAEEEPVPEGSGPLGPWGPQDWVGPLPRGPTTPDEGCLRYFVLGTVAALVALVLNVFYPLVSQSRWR
Outline: (§1)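 The table lists average log2 ratios of fragment over vehicle, from an unpaired t-test on global-median-normalised Spectronaut label-free quantities. Proteins with ≥2 unique peptides were used. Samples were HEK293T lysate (495 µg) treated in triplicate with fragment at 200 µM or vehicle for 3 h, then with Biotin-Ahx-Ub-VS (0.5 µM final) for 1 h, with labelled DUBs NeutrAvidin-enriched and run by diaPASEF LC-MS/MS.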

USP22 = target: T2, USP22 (UniProt Q9UPT9)
T2 sequence (whole entry): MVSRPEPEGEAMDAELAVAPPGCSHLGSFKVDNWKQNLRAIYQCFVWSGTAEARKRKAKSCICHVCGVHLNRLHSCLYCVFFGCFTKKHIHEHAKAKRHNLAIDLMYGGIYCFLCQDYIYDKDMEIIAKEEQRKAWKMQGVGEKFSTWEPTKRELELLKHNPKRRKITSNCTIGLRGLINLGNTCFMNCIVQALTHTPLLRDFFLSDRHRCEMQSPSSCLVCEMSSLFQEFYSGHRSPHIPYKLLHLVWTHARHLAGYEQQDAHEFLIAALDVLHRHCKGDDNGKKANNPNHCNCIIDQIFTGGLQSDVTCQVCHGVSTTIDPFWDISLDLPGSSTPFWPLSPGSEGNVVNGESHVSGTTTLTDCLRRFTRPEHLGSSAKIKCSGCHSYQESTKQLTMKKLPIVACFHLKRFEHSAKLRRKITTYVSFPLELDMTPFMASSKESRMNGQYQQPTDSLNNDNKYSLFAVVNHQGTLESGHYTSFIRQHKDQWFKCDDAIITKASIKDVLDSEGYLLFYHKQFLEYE
Outline: as §1

USP24 = USP24 (UniProt Q9UPU5)
Sequence of USP24 (Q9UPU5 whole entry): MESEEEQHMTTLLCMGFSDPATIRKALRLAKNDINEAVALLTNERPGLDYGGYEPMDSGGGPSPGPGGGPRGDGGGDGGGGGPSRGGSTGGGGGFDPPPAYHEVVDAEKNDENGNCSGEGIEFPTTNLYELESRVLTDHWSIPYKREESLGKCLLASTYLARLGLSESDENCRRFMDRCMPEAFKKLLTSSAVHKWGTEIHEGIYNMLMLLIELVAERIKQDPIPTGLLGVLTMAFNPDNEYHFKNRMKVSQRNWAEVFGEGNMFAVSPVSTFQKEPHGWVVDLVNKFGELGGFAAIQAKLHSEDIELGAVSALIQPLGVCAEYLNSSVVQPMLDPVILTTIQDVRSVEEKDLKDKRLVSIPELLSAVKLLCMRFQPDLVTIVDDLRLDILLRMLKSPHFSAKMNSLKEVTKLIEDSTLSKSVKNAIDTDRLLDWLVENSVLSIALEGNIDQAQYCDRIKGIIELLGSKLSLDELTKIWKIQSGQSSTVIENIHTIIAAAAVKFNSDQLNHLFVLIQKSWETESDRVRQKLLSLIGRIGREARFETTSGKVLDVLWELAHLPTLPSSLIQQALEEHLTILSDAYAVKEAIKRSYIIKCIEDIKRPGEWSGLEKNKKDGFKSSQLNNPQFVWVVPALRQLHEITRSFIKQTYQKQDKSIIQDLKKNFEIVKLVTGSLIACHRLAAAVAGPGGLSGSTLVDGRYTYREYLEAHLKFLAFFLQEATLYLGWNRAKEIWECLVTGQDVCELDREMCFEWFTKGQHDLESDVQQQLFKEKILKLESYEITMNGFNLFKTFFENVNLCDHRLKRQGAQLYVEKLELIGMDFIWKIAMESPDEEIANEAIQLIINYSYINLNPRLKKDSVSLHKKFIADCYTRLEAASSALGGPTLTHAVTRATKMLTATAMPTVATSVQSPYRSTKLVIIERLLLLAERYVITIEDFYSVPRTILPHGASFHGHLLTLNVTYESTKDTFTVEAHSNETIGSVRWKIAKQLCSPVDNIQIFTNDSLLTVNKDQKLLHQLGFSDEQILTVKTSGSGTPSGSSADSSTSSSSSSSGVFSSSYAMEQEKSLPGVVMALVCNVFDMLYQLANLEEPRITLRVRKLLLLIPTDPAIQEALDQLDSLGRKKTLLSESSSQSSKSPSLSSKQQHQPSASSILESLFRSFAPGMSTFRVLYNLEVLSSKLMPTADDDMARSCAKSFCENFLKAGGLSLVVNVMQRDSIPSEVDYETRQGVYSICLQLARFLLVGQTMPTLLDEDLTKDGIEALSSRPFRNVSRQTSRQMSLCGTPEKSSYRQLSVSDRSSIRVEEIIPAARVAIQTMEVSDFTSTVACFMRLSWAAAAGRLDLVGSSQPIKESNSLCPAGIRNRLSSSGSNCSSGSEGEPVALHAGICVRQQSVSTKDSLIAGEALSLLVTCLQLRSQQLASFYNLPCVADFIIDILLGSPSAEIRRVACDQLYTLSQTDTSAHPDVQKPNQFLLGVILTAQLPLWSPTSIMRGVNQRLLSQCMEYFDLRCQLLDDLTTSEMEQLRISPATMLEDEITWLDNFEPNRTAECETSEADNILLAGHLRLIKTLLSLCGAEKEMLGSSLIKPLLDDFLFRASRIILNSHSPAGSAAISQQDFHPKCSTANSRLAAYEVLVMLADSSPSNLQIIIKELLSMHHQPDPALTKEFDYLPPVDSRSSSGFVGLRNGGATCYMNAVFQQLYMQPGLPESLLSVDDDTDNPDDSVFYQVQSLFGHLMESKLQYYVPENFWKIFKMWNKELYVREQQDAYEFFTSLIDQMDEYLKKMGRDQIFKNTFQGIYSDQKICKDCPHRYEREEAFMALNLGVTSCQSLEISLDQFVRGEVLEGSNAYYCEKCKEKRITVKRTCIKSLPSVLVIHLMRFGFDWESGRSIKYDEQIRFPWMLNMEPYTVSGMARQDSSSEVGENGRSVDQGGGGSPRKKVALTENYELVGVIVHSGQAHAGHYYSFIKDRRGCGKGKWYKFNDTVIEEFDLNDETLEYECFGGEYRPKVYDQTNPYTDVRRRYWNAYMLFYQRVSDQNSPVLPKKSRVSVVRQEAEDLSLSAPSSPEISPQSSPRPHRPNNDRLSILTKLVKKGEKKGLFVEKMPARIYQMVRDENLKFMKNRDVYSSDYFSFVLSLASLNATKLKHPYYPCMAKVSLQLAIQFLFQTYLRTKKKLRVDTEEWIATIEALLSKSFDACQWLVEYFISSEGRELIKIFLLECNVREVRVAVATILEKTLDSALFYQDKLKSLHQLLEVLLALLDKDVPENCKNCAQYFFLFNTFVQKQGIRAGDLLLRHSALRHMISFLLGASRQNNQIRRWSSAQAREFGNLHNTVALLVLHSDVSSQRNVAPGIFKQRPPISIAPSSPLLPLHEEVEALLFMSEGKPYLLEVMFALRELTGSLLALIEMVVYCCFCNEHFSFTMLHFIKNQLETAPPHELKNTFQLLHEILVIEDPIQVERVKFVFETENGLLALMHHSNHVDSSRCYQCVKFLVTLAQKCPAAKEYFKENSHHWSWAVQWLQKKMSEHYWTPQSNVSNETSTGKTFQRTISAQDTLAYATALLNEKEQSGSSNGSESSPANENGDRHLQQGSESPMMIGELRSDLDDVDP
Outline: as §1

USP25 = target: T3, USP25 (UniProt Q9UHP3)
T3 sequence (whole entry): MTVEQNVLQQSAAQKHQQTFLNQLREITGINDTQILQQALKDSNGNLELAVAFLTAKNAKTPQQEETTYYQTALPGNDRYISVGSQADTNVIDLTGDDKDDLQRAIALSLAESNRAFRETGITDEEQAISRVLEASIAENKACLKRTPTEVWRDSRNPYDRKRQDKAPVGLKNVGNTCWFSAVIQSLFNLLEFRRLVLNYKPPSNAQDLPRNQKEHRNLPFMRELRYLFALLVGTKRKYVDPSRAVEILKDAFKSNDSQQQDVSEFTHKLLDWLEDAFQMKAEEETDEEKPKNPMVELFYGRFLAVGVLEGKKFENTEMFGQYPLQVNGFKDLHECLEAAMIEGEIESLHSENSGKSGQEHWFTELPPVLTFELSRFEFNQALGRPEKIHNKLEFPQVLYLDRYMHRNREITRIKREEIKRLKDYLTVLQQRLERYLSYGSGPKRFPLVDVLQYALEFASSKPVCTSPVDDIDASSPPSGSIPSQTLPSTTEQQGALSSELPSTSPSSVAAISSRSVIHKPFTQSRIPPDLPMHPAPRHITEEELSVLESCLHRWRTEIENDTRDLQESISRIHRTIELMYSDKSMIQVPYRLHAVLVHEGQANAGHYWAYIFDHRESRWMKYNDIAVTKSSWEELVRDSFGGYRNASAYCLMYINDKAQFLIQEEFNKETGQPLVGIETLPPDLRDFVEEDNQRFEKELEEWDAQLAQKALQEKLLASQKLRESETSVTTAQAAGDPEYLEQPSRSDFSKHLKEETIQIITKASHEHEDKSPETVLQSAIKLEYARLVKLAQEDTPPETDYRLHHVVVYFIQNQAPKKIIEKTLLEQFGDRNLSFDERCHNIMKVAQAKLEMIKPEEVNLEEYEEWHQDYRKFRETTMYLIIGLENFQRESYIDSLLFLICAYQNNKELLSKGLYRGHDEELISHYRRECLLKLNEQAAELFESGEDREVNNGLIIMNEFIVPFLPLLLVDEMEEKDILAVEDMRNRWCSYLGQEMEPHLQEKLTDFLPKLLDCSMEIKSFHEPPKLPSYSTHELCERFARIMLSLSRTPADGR
Outline: as §1

USP28 = target: T4, USP28 (UniProt Q96RU2)
T4 sequence (whole entry): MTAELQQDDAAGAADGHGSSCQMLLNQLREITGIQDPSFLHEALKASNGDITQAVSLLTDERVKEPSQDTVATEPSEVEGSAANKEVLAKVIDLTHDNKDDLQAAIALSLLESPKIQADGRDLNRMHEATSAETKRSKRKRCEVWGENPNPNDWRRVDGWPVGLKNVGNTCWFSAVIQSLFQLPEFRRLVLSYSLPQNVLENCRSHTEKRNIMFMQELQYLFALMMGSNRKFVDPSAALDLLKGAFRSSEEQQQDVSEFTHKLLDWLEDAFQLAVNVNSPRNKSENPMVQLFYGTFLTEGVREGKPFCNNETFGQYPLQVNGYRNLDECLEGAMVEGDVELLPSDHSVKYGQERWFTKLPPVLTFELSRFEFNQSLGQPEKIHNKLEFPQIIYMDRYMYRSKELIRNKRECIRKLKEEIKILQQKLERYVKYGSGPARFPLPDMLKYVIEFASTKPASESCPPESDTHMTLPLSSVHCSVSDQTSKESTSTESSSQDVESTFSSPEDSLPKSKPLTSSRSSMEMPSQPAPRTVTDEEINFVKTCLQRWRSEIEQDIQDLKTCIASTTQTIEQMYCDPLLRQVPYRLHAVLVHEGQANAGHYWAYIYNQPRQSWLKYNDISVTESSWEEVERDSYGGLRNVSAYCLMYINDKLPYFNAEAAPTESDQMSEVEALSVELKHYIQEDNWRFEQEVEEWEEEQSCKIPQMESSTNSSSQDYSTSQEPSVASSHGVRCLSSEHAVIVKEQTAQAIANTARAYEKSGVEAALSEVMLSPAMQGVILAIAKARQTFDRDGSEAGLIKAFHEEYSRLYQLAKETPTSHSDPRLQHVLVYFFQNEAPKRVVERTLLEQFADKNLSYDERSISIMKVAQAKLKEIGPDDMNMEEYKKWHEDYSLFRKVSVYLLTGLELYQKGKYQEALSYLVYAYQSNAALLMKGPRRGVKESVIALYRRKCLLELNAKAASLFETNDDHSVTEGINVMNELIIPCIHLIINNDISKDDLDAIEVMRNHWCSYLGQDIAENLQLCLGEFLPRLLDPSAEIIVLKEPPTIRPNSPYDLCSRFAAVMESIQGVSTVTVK
Outline: as §1

Measured: log2 ratio of Biotin-Ahx-Ub-VS probe labelling

Cc1cccc(C)c1NC(=O)CCl
inactive: USP19 -0.0774 | USP22 0.0867 | USP24 -0.266 | USP25 -0.436 | USP28 -0.794
